Bioassay records deposited in PubChem by National Center for Advancing Translational Sciences (NCATS).
In the library only some 17% were active in any assay of this set; here they are far more common.
ATXN2 expr inh = ATXN2 expression inhibition; HEK-293 ATXN2-luciferase reporter, luminescence, 24 h; Potency, µM (top dose mostly 57 µM), for inactives: at the top dose activity change, negative = inhibition, hits mostly inhibitors; hit rate 0.72% among 360,000; AID 1745845; also: % is scaled to controls: 0 for no effect and ±100 for the full control effect; nearly all actives have a fitted effect of over 55% in size
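ATXN2-luciferase reporter cells (luciferase flanked by upstream and downstream ATXN2 gene portions) were treated 24 h at 37 °C with compounds at up to 57 uM. SteadyGlo luminescence gave expression; GF-AFC fluorescence gave viability.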
S2 tox = viability counter-screen for ATXN expression inhibitors; S2 cells (HEK-293 line with an ATXN2-luciferase reporter) viability, CellTiter-Fluor protease fluorescence, 24 h; Potency, µM (top dose mostly 56.7 µM), most hits filed as cytotoxic; hit rate 0.49% among 400,000; also: nearly all actives have a fitted effect of over 40% in size
TGFb inhibitor = TGF-b pathway inhibition. hit rate 1.2% among 410,000. Potency, µM (titrated, usually from 46.1 µM), without a hit: top-dose activity, negative = inhibition, hits mostly inhibitors. AID 588855. HepG2 CAGA-GFP TGF-b/SMAD3 reporter, GFP fluorescence, 18 h; TGF-beta stimulated, 500 pg/mL final; also: % is scaled to controls: 0 for no effect and ±100 for the full control effect; nearly all actives have a fitted effect of over 65% in size
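GFP signal (ex488/em500-530) from TGF-beta-stimulated HEPG2 CAGA-GFP cells, 500 pg/mL final, 18 h at 37 degrees C in DMEM plus 1% FBS, normalized to unstimulated and DMSO-stimulated controls.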
HepG2 viability = HepG2 cytotoxicity, counter-screen for TGF-b inhibitors; HepG2 CAGA-GFP viability, ATP luminescence, 18 h; Potency, µM (top dose mostly 46.1 µM), for inactives: top-dose activity change, negative = cytotoxicity, hits mostly cytotoxic; hit rate 0.76% among 410,000
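HepG2 CAGA-GFP cells (1000/well, DMEM with 1% FBS) received compound, then TGF-beta at 500 pg/mL final, and were incubated 18 hours at 37 degrees C. Viability was read by CellTiter-Glo luminescence. Media-only wells were set as complete cell-killing and DMSO as no toxicity.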
TDP1 cell noCPT = qHTS for Inhibitors of human tyrosyl-DNA phosphodiesterase 1 (TDP1): qHTS in cells in absence of CPT; Potency, µM (titrated, usually from 46.2 µM), for the others: at the highest dose activity change, negative = growth inhibition, usual class: inhibitors; AID 686978, 2013; hit rate 15% among 420,000; DT40 Tdp1-/- hTDP1 cells, no CPT, ATP luminescence, 48 h; also: % is scaled to controls: 0 for no effect and ±100 for the full control effect; nearly all actives have a fitted effect of over 55% in size
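Stably hTDP1-transfected Tdp1-null chicken DT40 cells were treated with library compounds minus camptothecin and grown for at least 48 hr at 37 °C, after which cellular ATP was quantified by luminescence.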
TDP1 cell CPT = growth inhibition of DT40 Tdp1-/-;hTDP1 cells with camptothecin (screen for TDP1 inhibitors); chicken DT40 Tdp1-/-;hTDP1 cells + 20 nM CPT, ATP luminescence, 48 h; Potency, µM (top dose mostly 46.2 µM), without a hit: at the highest dose activity change, negative = growth inhibition, hits mostly inhibitors; hit rate 12% among 420,000; also: % is scaled to controls: 0 for no effect and ±100 for the full control effect; nearly all actives have a fitted effect of over 55% in size
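Cell growth measured by CellTiter-Glo luminescence after a minimum 48 h, 37 C compound exposure with 20 nM CPT in Tdp1-knockout DT40 cells stably expressing hTDP1, seeded 400/well; qHTS titration format.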
Active calls of the source: *. Calls follow the shape of the dose curve; as a rule, active = well fitted curve in the direction sought with a large enough effect; inconclusive = small, poorly fitted or top-dose-only effect, or another doubt; inactive = no such curve, though single readings can be large; an effect the other way counts as inactive or inconclusive. Potency is read from the fitted curve at half-maximal effect.

What do the screens show for `[O-][n+]1c(/C=C/c2ccccc2)ccc2ccccc21`?
ATXN2 expr inh: -25%; S2 tox: inconclusive; TGFb inhibitor: inconclusive; HepG2 viability: -27%; TDP1 cell noCPT: 16µM*; TDP1 cell CPT: 21µM*

Results for Cc1cccc(Cn2cc(/C=C/[N+](=O)[O-])c3ccccc32)c1 ?
ATXN2 expr inh: -77%; S2 tox: inconclusive; TGFb inhibitor: 7.9µM*; HepG2 viability: -61%; TDP1 cell noCPT: inconclusive; TDP1 cell CPT: 23µM*

What do the screens show for `CC(=O)Oc1ccc(C(=O)Nc2ccc3c(c2)OCCO3)cc1`?
ATXN2 expr inh: 3%; S2 tox: inactive; TGFb inhibitor: 20%; HepG2 viability: -61%; TDP1 cell noCPT: 13µM*; TDP1 cell CPT: 15µM*

What do the screens show for `COc1ccc(-c2noc(CCCC(=O)O)n2)cc1`?
ATXN2 expr inh: 4µM*; S2 tox: inactive; TGFb inhibitor: -10%; HepG2 viability: -5%; TDP1 cell noCPT: -16%; TDP1 cell CPT: inconclusive

Results for CCCNC(=O)c1cc(-c2ccco2)on1 ?
ATXN2 expr inh: -32%; S2 tox: inactive; TGFb inhibitor: 35%; HepG2 viability: -7%; TDP1 cell noCPT: 9.2µM*; TDP1 cell CPT: 9.2µM*

What do the screens show for `Nc1cc(N)nc(SCC(=O)Nc2ccc(Br)cc2Cl)n1`?
ATXN2 expr inh: 63%; S2 tox: inactive; TGFb inhibitor: -2%; HepG2 viability: -1%; TDP1 cell noCPT: inconclusive; TDP1 cell CPT: inconclusive

What do the screens show for `Cc1cc(C(=O)NCCC2=CCCCC2)c(C)o1`?
ATXN2 expr inh: 21%; S2 tox: inactive; TGFb inhibitor: 7%; HepG2 viability: -6%; TDP1 cell noCPT: 18µM*; TDP1 cell CPT: inconclusive

How did Cc1cc(C)n(-c2cc(N3CCN(C(=O)c4cccc(Br)c4)CC3)ccc2[N+](=O)[O-])n1 do in these assays?
ATXN2 expr inh: -29%; S2 tox: inactive; TGFb inhibitor: inconclusive; HepG2 viability: -15%; TDP1 cell noCPT: 21µM*; TDP1 cell CPT: inconclusive

How did O=C(NC1CCN(Cc2ccccc2)CC1)c1cccc(NS(=O)(=O)c2ccc(Br)cc2)c1 do in these assays?
ATXN2 expr inh: inconclusive; S2 tox: inactive; TGFb inhibitor: inconclusive; HepG2 viability: -39%; TDP1 cell noCPT: inconclusive; TDP1 cell CPT: 18µM*

What do the screens show for `Cc1ccccc1C(=O)NCC(c1ccc(N(C)C)cc1)N1CCCC1` (stereo unspecified)?
TGFb inhibitor: 29%; HepG2 viability: -18%; TDP1 cell noCPT: -16%; TDP1 cell CPT: -2%

Results for COc1ccc(S(=O)(=O)N2CCN(CC(=O)Nc3ccc(Cl)c(C(F)(F)F)c3)CC2)cc1 ?
ATXN2 expr inh: inconclusive; S2 tox: inactive; TGFb inhibitor: inconclusive; HepG2 viability: -1%; TDP1 cell noCPT: 8.2µM*; TDP1 cell CPT: 9.2µM*

How did COc1ccc(OCC(=O)Nc2ccc(S(=O)(=O)N(C)c3ccccc3)cc2)cc1 do in these assays?
ATXN2 expr inh: 5%; S2 tox: inactive; TGFb inhibitor: 14%; HepG2 viability: 0%; TDP1 cell noCPT: 0%; TDP1 cell CPT: -13%

How did CCOC(=O)[C@]12CCC=C1N(Cc1ccc(Cl)cc1Cl)C(=O)[C@H](CC(=O)N1CCC(c3ccccc3)CC1)C2 do in these assays?
ATXN2 expr inh: -12%; S2 tox: inactive; TDP1 cell noCPT: 18µM*; TDP1 cell CPT: inconclusive
